Reference: PubChem BioAssay (EPA / NIEHS)
“And” between values parts separate entries of the source, which are not always exact repeats. Equal values may be shown once. Some structures have more than one record in an assay (separate samples or runs), and their calls can disagree. The source made the active and inactive calls. How the source made its calls: active means hit-call score of the fitted dose curve at least 0.9, where 1 is the maximum; inactive means score below 0.9.

Read-out: Monocyte Chemoattractant Protein-1 (MCP1), CCL2 (gene 6347)
Experiment: BSK_BF4T_MCP1: BioMAP Diversity Plus: BF4T Assay for Monocyte Chemoattractant Protein-1 (MCP1) Biomarker Activity (AID 2284259)
Conditions: primary human bronchial epithelial cells with fibroblasts
Protocol: BSK_BF4T is a cell-based, multiplexed-readout assay that uses bronchial epithelial cells and dermal fibroblasts, a human vascular primary cell, with measurements taken at 24 hours after chemical dosing in a microplate: 96-well plate.BSK_BF4T_MCP1 is an assay component measured in the BSK_BF4T assay. It measures MCP-1 antibody related to regulation of gene expression using ELISA technology.Data from the assay component BSK_BF4T_MCP1 was analyzed at the endpoint, BSK_BF4T_MCP1, in the positive analysis fitting direction relative to DMSO as the negative control and baseline of activity. Using a type of binding reporter, gain or loss-of-signal activity can be used to understand protein changes. To generalize the intended target to other relatable targets, this assay endpoint is annotated to the 'cytokine' intended target family, where the subfamily is 'chemotactic factor'.
The levels of cell surface (or secreted, indicated by the prefix "s") biomarker endpoints were measured by ELISA. Overt cytotoxicity to cells in confluent adherent cultures (all systems other than the BT system) was assessed by measuring total protein levels using sulforhodamine B (SRB) staining in parallel cultures at the time of biomarker measurements, indicated as SRB endpoints. For proliferation assays for adherent cell types, individual cell types are cultured at sub-confluence and relative cell numbers quantified by SRB staining at time points optimized for each system (48 h: 3C and CASM3C systems; 72 h: BT and HDF3CGF systems; 96 h: SAg system). SRB was performed by staining cells with 0.1% SRB after fixation with 10% TCA and reading wells at 560 nm.Viability and proliferation of PBMC (T cells) was quantified by Alamar Blue reduction for the SAg and BT systems. For PBMC viability (referred to as PBMC Cytotoxicity within the assay endpoint names), cells were plated (75,000/well in a 96-well plate) and then chemical samples added for 1 h before addition of activators, SEB and TSST-1 (20 ng/mL final concentration each). Cells were incubated for 90 h. Then, Alamar Blue (20 uL/well) (Invitrogen, Cat DAL1100) was added for 6 h, and the plates were read with a fluorescence microplate reader at 546/580 nm (excitation/emission). For PBMC proliferation, cells were plated and activated as above but incubated for only 16 h prior to addition of Alamar Blue. Plates were read after 6 h.

Structure (SMILES) | outcome | AC50
FC(F)(F)C(F)(F)C(F)(F)CC1CO1 (stereo not given) | inactive | 
NC(=O)C(F)(F)C(F)(F)C(F)(F)C(F)(F)C(F)(F)C(F)(F)C(F)(F)F | inactive | 
NCC(F)(F)C(F)(F)C(F)(F)C(F)(F)C(F)(F)C(F)(F)C(F)(F)C(F)(F)F | inactive | 
FC(F)(F)C(F)(F)C(F)(F)C(F)(F)C(F)(F)C(F)(F)C(F)(F)CCI | inactive | 
CN(C(=O)C(F)(F)C(F)(F)C(F)(F)F)[Si](C)(C)C | inactive | 
O=C(O)C(F)(F)C(F)(F)C(F)(F)OC(F)(C(F)(F)F)C(F)(F)F | inactive | 5.77 µM (active)
FC(F)(F)C(F)(F)C(F)(F)C(F)(F)C(F)(F)C(F)(F)CC[Si](Cl)(Cl)Cl | inactive | 
CCOC(=O)CC(=O)C(F)(F)C(F)(F)F | inactive | 
CNS(=O)(=O)C(F)(F)C(F)(F)C(F)(F)C(F)(F)C(F)(F)C(F)(F)C(F)(F)C(F)(F)F | inactive | 
O=C(F)C1(F)C(F)(F)C(F)(F)C(F)(F)C(F)(F)C1(F)F | inactive | 
C=CC(=O)OCCC(F)(F)C(F)(F)C(F)(F)C(F)(F)F | inactive | 
NC(O)(C(F)(F)F)C(F)(F)F | inactive | 
OCCCC(F)(F)C(F)(F)C(F)(F)C(F)(F)C(F)(F)C(F)(F)C(F)(F)C(F)(F)F |  | 21.6 µM (active) and 18 µM (active)
NS(=O)(=O)C(F)(F)C(F)(F)C(F)(F)C(F)(F)C(F)(F)C(F)(F)F | inactive | 7.99 µM (active)
CCN(CCO)S(=O)(=O)C(F)(F)C(F)(F)C(F)(F)C(F)(F)C(F)(F)C(F)(F)C(F)(F)C(F)(F)F | inactive | 
OCC(O)CC(F)(F)C(F)(F)C(F)(F)C(F)(F)F (stereo not given) | inactive | 0.263 µM (active)
NC(=O)C(F)(F)C(F)(F)C(F)(F)C(F)F | inactive | 
O=C(O)CCC(F)(F)C(F)(F)C(F)(F)C(F)(F)C(F)(F)C(F)(F)C(F)(F)F | inactive | 0.949 µM (active)

Structure (SMILES) | outcome | AC50
OC(O)C(F)(F)C(F)(F)F | inactive | 
OCC(O)CC(F)(F)C(F)(F)C(F)(F)C(F)(F)C(F)(F)C(F)(F)C(F)(F)C(F)(F)F (stereo not given) | inactive | 
NC(=O)C(F)(F)C(F)(F)C(F)(F)C(F)(F)C(N)=O | inactive | 
O=C(Cl)C(F)(F)C(F)(F)C(F)(F)C(F)(F)C(F)(F)C(F)(F)C(F)(F)F | inactive | 
O=C(O)C(F)(F)C(F)(F)C(F)(F)C(=O)O | inactive | 
C=CC(=O)OCC(F)(F)C(F)(F)C(F)(F)COC(=O)C=C |  | 15.3 µM (active) and 11.7 µM (active)
NC(=O)C(F)(F)C(F)(F)C(F)(F)F | inactive | 
O=S(=O)(OCC(F)(F)F)C(F)(F)C(F)(F)C(F)(F)C(F)(F)F | inactive | 
OCCCCC(F)(F)C(F)(F)C(F)(F)C(F)(F)F | inactive | 
C=C(C)C(=O)OCC(F)(F)C(F)(F)C(F)(F)C(F)F | inactive | 
O=C(O)CCC(F)(F)C(F)(F)C(F)(F)F | inactive | 
NCC(F)(F)C(F)(F)C(F)(F)C(F)(F)C(F)(F)C(F)(F)F | inactive | 
O=C(O)C(F)(F)C(F)(F)C(F)(F)OC(F)(F)F | inactive | 
OCC(F)(F)C(F)(F)C(F)(F)CO | inactive | 
CO[Si](C)(CCC(F)(F)C(F)(F)C(F)(F)C(F)(F)C(F)(F)C(F)(F)F)OC | inactive | 
O=C(Cl)C(F)(F)C(F)(F)C(F)(F)C(F)(F)C(F)(F)C(F)(F)F | inactive | 
COC(F)(C(F)F)C(F)(F)F (stereo not given) | inactive | 
O=C(O)C(F)(F)OC(F)(F)C(F)(F)OC(F)(F)C(F)(F)OC(F)(F)F | inactive | 
